Data as given in PubChem BioAssay AID489042 (NMMLSC, 2010).
A number with no mark means an inactive call. The source made the active and inactive calls. No stated cut-off is given here; in the data, active means inhibition score above about 11; inactive means the rest.

Experiment: yeast proliferation inhibition, dose response, BY4741, OD595, 24 h (AID 489042)
Details: S. cerevisiae BY4741 growth, flow cytometer event count, 7 d (AID 449753), active compounds read high

Row | SMILES | inhibition score
1 | C[C@@]12C(=O)OC(=O)[C@]1(C)C1CCC2O1 | 11 (active)
2 | O=C(/C=C/c1cccs1)NC(=S)NNC(=O)Cc1cccs1 | 11 (active)
3 | CSc1nnc2c3cc(F)ccc3n(C)c2n1 | 0
4 | Cc1ccccc1NC(=O)c1cccc2nc3ccccc3nc12 | 0
5 | c1ccc2nc3ccccc3nc2c1 | 0
6 | O=C(O)c1cnc2ccccc2n1 | 0
7 | COc1ccc2nc3ccccc3nc2c1N | 0
8 | CNC(=O)c1cccc2nc3ccccc3nc12 | 0
9 | COc1ccc2c3c(cccc13)N(C)N=C2C | 0
10 | C=CCSc1nnc(-c2ccc([N+](=O)[O-])cc2)o1 | 0
11 | O=C(Nc1cccc(Cl)c1)Nc1ccc2nccnc2c1 | 0
12 | N#CC(c1nc2ccccc2nc1N1CCCC1)S(=O)(=O)c1ccccc1 (centres undefined) | 0
13 | COc1ccc2nc3cccc(OC)c3nc2c1 | 0
14 | CCN(CC)c1ccc2nc3ccc(N)cc3[n+](-c3ccccc3)c2c1 | 0
15 | Cc1cc(C)cc(NC(=O)CN2CCN(c3ccccn3)CC2)c1 | 0
16 | COc1ccc2nc3ccccc3nc2c1 | 0
17 | CCc1nc(NC(C)(C)C)c2cnn(-c3ccccc3)c2n1 | 0
18 | CC(C)(C)n1nc(-c2ccc(F)cc2)c2c(N)ncnc21 | 0
19 | CCC(=Nc1ccccc1O)C1=C(O)CC(c2ccccc2)CC1=O (centres undefined) | 0
20 | CN(C)CCNc1ncnc2c1cnn2-c1ccc(Cl)cc1 | 0
21 | [O-][n+]1c2ccccc2[n+]([O-])c2cc(O)ccc21 | 0
22 | CCCCCNC(=O)C(=O)C1C(=O)Nc2ccccc21 (centres undefined) | 0
23 | COc1ccc2c(c1)c1nnc(SC)nc1n2C | 0
24 | C#CCSc1nnc(-c2ccc([N+](=O)[O-])cc2)o1 | 0
25 | CCn1c2ccccc2c2n[nH]c(=S)nc21 | 0
26 | CC(C)OC(=O)CSc1nnc(-c2ccc(Cl)cc2Cl)o1 | 0
27 | COc1cccc2nc3cc(C)c(C)cc3nc12 | 0
28 | COC(=O)c1cccc2nc3c(C(C)O)cccc3nc12 (centres undefined) | 0
29 | Cc1cccc2nc3ccccc3nc12 | 0
